Screening data as filed in PubChem BioAssay.
The full list was thinned out, with hits kept by preference.
Tg IFNy HTS = blocks Toxoplasma gondii growth in the presence of IFN-gamma. activity change, negative = inhibition, % (concentration not given with the values). hit rate 3.8% among 69,000. AID 1259416. Toxoplasma gondii growth in IFN-gamma-treated host cells; stronger effect = lower value; in the data active = activity change below about -70%, passing the limit was not always enough;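 also: host cells are HeLa cells infected with Toxoplasma gondii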
Starred values were filed as active, the others as inactive.

SMILES | Tg IFNy HTS
COc1ccc(CN2C[C@@H]3CN(C(=O)c4ccnnc4)C[C@H]3C2=O)cc1 | 106
N#Cc1cccc(CN2CCC3(CC(C(=O)NCc4ccco4)=NO3)C2)c1 (configuration not stated) | -8
O=C(Nc1cccc(-c2nc3ccccc3o2)c1)c1ccccc1 | -12
COc1ccccc1OC(=O)C(C)c1ccc(CC(C)C)cc1 (configuration not stated) | 11
CCCc1cc(C(=O)N2CCCC(c3[nH]ncc3-c3ccccc3)C2)ccn1 (configuration not stated) | -3
COCCNC(=O)[C@]12CCO[C@H]1CCN(Cc1nccs1)C2 | 26
CC(=O)O[C@@H]1CC2C(C)(C)C(=O)C=C[C@]2(C)C2CC[C@@]3(C)[C@H](c4ccoc4)OC(=O)[C@H]4O[C@]43[C@@]21C (some centres not stated) | 16
Cc1nc(-c2ccc(Cl)cc2)sc1CCNC(=O)c1ccc(F)cc1 | -47
O=c1oc2ccccc2n1C1CCCN(CC2=Cc3ccccc3OC2)C1 (configuration not stated) | 2
CSc1nccc(NCC(O)c2nccn2C)n1 (configuration not stated) | 18
COc1ccc(-c2nc(-c3ccncc3)[nH]c(=O)n2)cc1 | 44
CC(C)NC(=O)c1cccnc1C1CCCN(C(=O)c2cc3c(s2)CCCCC3)C1 (configuration not stated) | -37
CC(=O)[C@@]1(O)CC[C@H]2[C@@H]3CCC4=CC(=O)CC[C@]4(C)[C@H]3CC[C@@]21C | 8
O=C(Cc1nc(-c2ccncc2)n[nH]1)N1CCCC1c1ccccn1 (configuration not stated) | -2
COCc1cnc2n1CCN(C(=O)c1cc3ccccc3o1)C2C (configuration not stated) | 9
CSCc1ccc(C(=O)N2CCCC3(CC2)CNC(=O)O3)o1 (configuration not stated) | -7
O=C1c2cccc3cccc(c23)C(=O)N1CCO | -27
C[C@H]1C[C@@H]2CN(C(=O)CCc3ccccc3Cl)CC[C@H]2O1 | -5
COC(=O)C1=C(C)NC(C)=C(C(=O)OCCCN2CCC(c3ccccc3)(c3ccccc3)CC2)[C@@H]1c1cccc([N+](=O)[O-])c1 | -87*
C=CC(=O)Nc1cc2c(Nc3ccc(F)c(Cl)c3)ncnc2cc1C#CC(C)(C)N1CCN(C)CC1 | -72*
CCOc1ccc(OCCSc2nc3ccccc3[nH]2)cc1 | 12
CC1CN(c2ncc(C(=O)OCc3ccccc3)c(C(F)(F)F)n2)CC(C)O1 (configuration not stated) | -116*
COc1cc(OC2CCN(C)CC2)ccc1Nc1ncc2c(n1)n(C1CCCC1)c(=O)n2C | -59
CC(C)(C)c1ccc(C(=O)N2CCCn3c2nc2ccccc2c3=O)cc1 | -40
COc1cc(C(=O)Oc2ccc(C3CCCCC3)cc2)cc(OC)c1OC | -94*
SMILES | Tg IFNy HTS
Cc1cn([C@H]2O[C@@H](CO)[C@H](O)[C@@H]2F)c(=O)[nH]c1=O | 18
CCOc1ccc(-c2nc(Cn3nnc(C(=O)Nc4cc(OC)ccc4OC)c3C)c(C)o2)cc1 | 81
NC(=O)CN1CCOCCOCCN(CC(N)=O)CCOCC1 | -71*
CCn1cc(CN2CCCN(c3ccnc(C)c3)CC2)cn1 | -2
COc1ccc(Cl)cc1C(=O)Nc1ccc2c(c1)CCC(=O)N2C | 44
COc1ccc2[nH]c(=O)c3c(c2c1)OC(C)(C)C=C3 | -83*
Cc1oc(-c2ccc(Cl)cc2)nc1Cn1nnc(C(=O)Nc2ccc(Br)cc2F)c1C | -24
Cc1nc(-c2ccc(F)cc2)sc1-c1ccc(SCCN2CCCCC2)nn1 | 2
CC(Nc1nc(-c2nnc(-c3ccccc3)o2)nc2ccccc12)c1ccccc1 (configuration not stated) | -94*
CC(C)C(=O)N1CCC2(CC1)Nc1ccc(Cl)cc1-n1cccc12 | 45
O=C(CCc1nc2ccccc2[nH]1)NCC1(O)CCNC1 (configuration not stated) | 4
CCOC(=O)CSC1=Nc2ccccc2C2=NC(CC(=O)NC3CCCCC3)C(=O)N12 (configuration not stated) | 14
COc1ccc(Cl)cc1S(=O)(=O)Nc1ccc(-c2nc(-c3ccc(C)cc3C)co2)cc1 | 15
Cc1ncc(C(=O)NCc2ccccc2)c(CCNC(=O)c2ccccc2)n1 | -13
Cc1cnc(N2C[C@H](N(C)Cc3ccco3)C3OCCCC32)nc1 (some centres not stated) | 1
COc1ccc(-c2nc(C)c(CCNC(=O)C(=O)Nc3ccc(C)c(Cl)c3)s2)cc1OC | -27
CCCSCCCNc1nc(-c2nnc(-c3ccccc3)o2)nc2ccccc12 | -92*
CC(C)CC(=O)N1CCC2(CC2C(=O)N(C)Cc2ccccn2)C1 (configuration not stated) | 4
c1ccc(Nc2ncnc3ccccc23)cc1 | -61
Cc1ccc(NC(=O)N2CCC(c3nc(C(=O)N4CCCC4)c(C)o3)CC2)c(C)c1 | -77*
Cc1cc(C2CCCN2Cc2ccc(C(=O)Nc3c(C)noc3C)cc2)on1 (configuration not stated) | -2
CC(Cc1cnccn1)NC(=O)c1cn(C/C=C/c2ccccc2)nn1 (configuration not stated) | 4
CCN1CCCC1CNC(=O)c1ccc2c(c1)[nH]c(=O)n2Cc1ccc(OC)cc1 (configuration not stated) | -30
Cc1ccc2c(c1)CCCN2CCn1c(=O)[nH]c2ccc(C)cc2c1=O | -82*
Cn1cc(CN2CC[C@@H]3[C@H]2CCN3CC2CCOC2)cn1 (some centres not stated) | -38
Cc1ccc(S(=O)(=O)NCCC(c2ccccc2)c2ccco2)cc1 (configuration not stated) | 1
C[C@]12CCC3C(CC=C4C[C@@H](O)CC[C@@]43C)C1CCC2[C@]1(C)CCC(=O)O1 (some centres not stated) | -65
O=C(Nc1ccc(OC(F)(F)F)cc1)c1cscc1Sc1ccc(Cl)cc1 | -52
